Our source for the Potency values is PubChem BioAssay AID651635 (National Center for Advancing Translational Sciences (NCATS), 2012).

Screen size: about 400,000 compounds; about 1,900 (0.47%) were called active. Where a call stands in place of a potency, no number is given. Not shown: some 14% with an inconclusive outcome. The sample holds actives, similar compounds and a random draw of the others, so the mix is not that of the screen. Calls follow the shape of the dose curve; as a rule, active = well fitted cell-killing curve with a large enough effect; inconclusive = small, poorly fitted or top-dose-only effect, or effect the other way; inactive = no such curve, though single readings can be large or run the other way.
Potency is read from the fitted curve at half-maximal effect.

A short description of the assay: Viability Counterscreen for Primary qHTS for Inhibitors of ATXN expression. Also: nearly all actives have a fitted effect of over 40% in size. The settings on record: S2 cells (HEK-293 line with an ATXN2-luciferase reporter) viability, CellTiter-Fluor protease fluorescence, 24 h; series mostly up to 56.7 µM.
Take `O=C(Nc1ccccc1Cl)/C(Cl)=C(\Cl)S(=O)c1ccccc1` (stereo unspecified): the Potency is 3.55 µM (active).
With `CCOc1ccccc1C(=O)Nc1ccc(S(=O)(=O)N2CCCCC2c2cccnc2)cc1` (stereo unspecified), the Potency result was “inactive”.
`COCCCN1CCC(NC(=O)c2cc(Cl)c(N)c3c2OCC3)CC1`: the Potency result was “inactive”.
Regarding `CC(=O)Nc1ccc(C=Cc2ccc([N+](=O)[O-])cc2)cc1`, the Potency result was “inactive”.
As for `CCOC(=O)N1CCN(S(=O)(=O)c2ccc(OC)cc2)CC1`, the Potency result was “inactive”.
Consider `COc1ccc(/C(C)=N\NC(=O)c2ccc(-c3ccccc3)cc2)c(F)c1`, for which the Potency result was “inactive”.
The value for `CCC(=O)Nc1ccc(Nc2nc(Cl)nc(Nc3ccc(NC(=O)CC)cc3)n2)cc1` was “inactive”.
In the case of `CCOc1ccc(NC(=O)CSc2c3c(nc4ccccc24)CCCC3)cc1`, the Potency was 25.1 µM (active).
With `NC(=O)NC(CC(=O)NNC(=O)c1ccccn1)c1ccc(Cl)cc1` (stereo unspecified), the Potency result is “inactive”.
For the compound `CN1CCCCCC1C(=O)NCCN1Cc2ccccc2OC(c2ccsc2)C1` (stereo unspecified), the Potency entry was “inactive”.
Consider `CCN(CC)c1ccc(/C=N/NC(=O)c2cnccn2)c(O)c1`, for which the Potency was 7.94 µM (active).
For the compound `O=C1CCNCCN1[C@H](CO)Cc1ccccc1`, the Potency result is “inactive”.
With `Cc1cc(Nc2cccc(C(F)(F)F)c2)nc2ccc(NC(=O)c3ccc(=O)[nH]c3)cc12`, the Potency result is “inactive”.
Consider `COC(=O)CCCCCN1C(=O)NC(c2ccc(-c3ccccc3)cc2)C(C(=O)OCc2ccccc2)=C1C` (stereo unspecified), for which the Potency result was “inactive”.
Turning to `CN(C)C(=O)[C@@H]1C[C@@H](Sc2nc3ccccc3[nH]2)CN1Cc1ccc(Cl)cc1`, the Potency entry was “inactive”.
On to `COc1cc(=O)n2c(c1C(=O)NC(C)c1ccco1)CCN(C(=O)c1cn3ccc(C)cc3n1)CC2` (stereo unspecified), for which the Potency result is “inactive”.
As to `Cc1cccc(C)c1NC(=O)c1ccc(N)cc1`, the Potency entry is “inactive”.
As to `CC1Cc2[nH][nH]c(=O)c2C(C2CCCC2)O1` (stereo unspecified), the Potency result is “inactive”.
As to `COc1cc(OC)cc(C(=O)Nc2ccc3nc(Nc4cccc(C(F)(F)F)c4)cc(C)c3c2)c1`, the Potency entry is “inactive”.
On to `CNc1cncc(-c2ccc(NS(C)(=O)=O)cc2)n1`, for which the Potency result is “inactive”.
For the compound `COc1ccccc1-c1ccc(C(=O)N(C)C(C)c2ccon2)c(N2CCN(c3ccccc3F)CC2)n1` (stereo unspecified), the Potency entry is “inactive”.
The value for `CCCNC(=O)c1cc2c(c(-c3cccc(-c4ccc(C#N)cc4)c3)n1)[C@@H](CCO)N(C(=O)CC)C2` was “inactive”.
As for `CC(O)CNCCOc1cccc(Oc2ccccc2)c1` (stereo unspecified), the Potency result was “inactive”.
Turning to `CSc1nnc(NC(=O)c2nc(S(=O)(=O)Cc3ccc(C)cc3)ncc2Cl)s1`, the Potency was 12.6 µM (active).
Regarding `COCC1CCCN(Cc2ccc3c(c2)CN(C(=O)c2ccnn2C)CCO3)C1` (stereo unspecified), the Potency entry is “inactive”.
As for `Nc1ncnc2c1ncn2[C@@H]1O[C@H](CNC(=O)[C@H](N)Cc2cccnc2)[C@@H](O)[C@H]1O`, the Potency entry was “inactive”.
In the case of `C=CC[C@@H](CC(=O)N[C@H](CO)Cc1ccccc1)C(=O)N[C@@H](COC(=O)[C@@H](CC=C)Cc1ccc(F)cc1)Cc1c[nH]c2ccccc12`, the Potency entry is “inactive”.
On to `Oc1ccc(N=Nc2nccs2)c(O)c1`, for which the Potency was 10 µM (active).
As to `O=c1[nH]nc(SCCS(=O)(=O)c2ccc(F)cc2)n1-c1ccccc1C(F)(F)F`, the Potency was 11.2 µM (active).
The value for `CCCCOC(=O)/C(C#N)=C/c1ccc(-c2cccc(C(F)(F)F)c2)o1` was “inactive”.
Next, `COc1cncc(-c2cnc3sc(NCCc4ccccn4)nn23)c1`: “inactive”; `O=C(c1ccccc1)N1CCN(C(=O)c2cc3nc(-c4ccccc4)cc(C(F)(F)F)n3n2)CC1`: “inactive”; `COc1cccc(CNc2nc3cc(-c4csc5ccccc45)sc3c(=O)n2C)c1`: “inactive”.
As to `CC1(C)OC(=O)C2=C(C[C@@H](C3CCCCC3)O[C@@H]2c2ccc(Cl)cc2)O1`, the Potency entry is “inactive”.
As to `COc1cccc(CN(C)C(=O)CC[C@H]2O[C@@H](n3cnc4c(NC(=O)c5ccccc5)ncnc43)[C@H](O)[C@@H]2O)c1`, the Potency result is “inactive”.
As for `COc1cccc(NC(=O)C2CCN(c3cc(C)nc4c(-c5ccc(Cl)cc5)c(C)nn34)CC2)c1`, the Potency entry is “inactive”.
The value for `COc1ccc(-c2csc(C(O)c3cccc(Cl)c3)n2)cn1` (stereo unspecified) was “inactive”; that for `Cc1cnc(C)c(-c2cc(F)c3c(c2)CC(CNC(=O)c2cccc(Cn4cccn4)c2)O3)n1` (stereo unspecified) was “inactive”.
As to `CC(=O)Nc1cc(C(=O)N2CCc3c(Cl)cccc3C2)cc2ncn(CCc3ccccn3)c12`, the Potency result is “inactive”.
Consider `COc1ccc(NC(=O)C2Cc3c(-c4ccc5c(c4)OCO5)ccnc3O2)cn1` (stereo unspecified), for which the Potency result is “inactive”.
For `O=C(O)C(=Cc1ccc([N+](=O)[O-])cc1)CCc1ccccc1`, the Potency entry is “inactive”.
`COc1cc(Cn2c3ccc(NC(=O)CC(C)c4ccccc4)cc3c(=O)n2C)ccc1F` (stereo unspecified): the Potency entry was “inactive”.
As to `CC1(C)OC[C@@H](COC(=O)CCc2ccc(OC[C@@H](O)CNCCNC(=O)N3CCOCC3)cc2)O1`, the Potency result is “inactive”.
Next, `C=C1C(=CC=C2CCC[C@]3(C)[C@@H]([C@H](C)C=C[C@H](C)C(C)C)CC[C@@H]23)C[C@@H](O)C[C@@H]1O`: “inactive”.
For `COc1cc(=O)n2c(c1C(=O)NC(C)c1ccco1)CCN(Cc1cc(C)cc(C)c1)CC2` (stereo unspecified), the Potency entry is “inactive”.
As for `COc1ccccc1CCNS(=O)(=O)c1cn(C)nc1C`, the Potency result is “inactive”.
The value for `O=C(CCc1ccc(O)cc1)NN=Cc1cc(Br)ccc1O` was “inactive”.
`Oc1ccc2ccccc2c1N=Nc1nccs1`: the Potency is 15.8 µM (active).
The value for `Cc1ncc2c(c1CNS(=O)(=O)N(C)C)CCN(C(=O)c1ccccc1F)C2` was “inactive”; that for `Cc1ccc(-c2csc(-c3c[nH]c4ccccc34)n2)cc1` was “inactive”; that for `CC(=O)NC(Cc1c[nH]c2ccccc12)C(=O)NCCc1ccccc1` (stereo unspecified) was “inactive”.
Turning to `COC(=O)c1cc(Cl)c(NC(C)=O)cc1OC`, the Potency result was “inactive”.
The value for `COCc1c(C(=O)NC2CCCCC2)cnn1-c1nccc(-c2ccccc2OC)n1` was “inactive”.
As for `CC(C)(C)c1ccc(S(=O)(=O)Nc2ccc(O)c(Sc3nc4ccccc4s3)c2)cc1`, the Potency entry was “inactive”.
Next, `Cc1ccc(-c2csc(NC3OC(=O)c4ccccc43)n2)cc1` (stereo unspecified): 25.1 µM (active).
For `O=c1cc(O)c(-c2cccc(C(F)(F)F)c2)c(Cl)[nH]1`, the Potency entry was “inactive”.
Take `COc1cc(=O)n2c(c1C(=O)NCc1ccco1)CCN(Cc1ccccc1)CC2`: the Potency entry is “inactive”.
Next, `Cc1c(C(=O)NCC2CCCN(C)C2)cnn1-c1nccc(-c2ccco2)n1` (stereo unspecified): “inactive”.
Next, `C#Cc1cc(N2CCN(C(=O)c3ccoc3)CC2)n2nc(-c3cccc(Cl)c3)cc2n1`: 15.8 µM (active); `Cc1nnc(N2CCC(C(=O)Nc3ccc(F)cc3)CC2)c2nn(-c3ccc(Cl)cc3)c(C)c12`: 20 µM (active).
Take `COc1ccc(-c2csc(Nc3cccc(C)n3)n2)cc1OC`: the Potency result was “inactive”.
With `Cc1cccc(C(=O)Nc2ccc(S(=O)(=O)N3CCCCC3c3cccnc3)cc2)c1` (stereo unspecified), the Potency was 14.1 µM (active).
As to `CCCCNC(=O)C1CCC(CNS(=O)(=O)c2ccc(NC(C)=O)cc2)CC1` (stereo unspecified), the Potency entry was “inactive”.
Turning to `CC(C)n1cnc2c(NCc3ccccc3)cc(OCC3CCN(C)CC3)cc21`, the Potency is 31.6 µM (active).
With `CC(C)(CCl)C(=O)Nc1ccc(Sc2ccc(F)cc2)cc1`, the Potency entry is “inactive”.
In the case of `CCN1CCN(C(=O)N[C@@H](C(=O)N[C@@H]2C(=O)N3[C@@H]2SC(C)(C)[C@H]3C(=O)O)c2ccccc2)C(=O)C1=O`, the Potency entry was “inactive”.
Turning to `CC(C)(c1ccccc1)c1ccc(OCCN2CCCC2)cc1`, the Potency result was “inactive”.
In the case of `O=S(O)CNc1ccc(S(=O)(=O)c2ccc(NCS(=O)O)cc2)cc1`, the Potency entry is “inactive”.
For the compound `CNC[C@H](CC1CCCCC1)NC[C@H](NCCC1CCCC1)[C@H](C)O`, the Potency was 17.8 µM (active).
Take `CC(=O)O[C@H]1CC[C@@]2(C)C(=CC[C@@H]3[C@@H]2CC[C@]2(C)C(c4cccnc4)=CC[C@@H]32)C1`: the Potency entry is “inactive”.
Regarding `O=c1c(CN2CCOc3ccc(CN4CCC(Oc5cccnc5)CC4)cc3C2)coc2ccccc12`, the Potency is 28.2 µM (active).
As to `NNc1nnc(Cc2ccncc2)c2ccccc12`, the Potency result is “inactive”.
On to `O=C(Nc1ccc(Cl)cc1)C1Cc2c(-c3ccc4c(c3)OCO4)ccnc2O1` (stereo unspecified), for which the Potency entry was “inactive”.
With `Cc1ccc(NS(=O)(=O)c2cc3c(cc2Br)NC(=O)CO3)cc1C`, the Potency entry was “inactive”.
The value for `CC1(Cc2cccc(C#N)c2)C(=O)Nc2ccc(-c3cccc(C(F)(F)F)c3)cc21` (stereo unspecified) was 25.1 µM (active); that for `CC1=NNC(=O)C1CCC(=O)N/N=C(\C)c1ccc(Cl)cc1` (stereo unspecified) was “inactive”; that for `Cc1cc(C(=O)NCC2Cc3cccc(-c4cncnc4)c3O2)c(C)o1` (stereo unspecified) was “inactive”.
Next, `O=C(NCC(c1ccc2c(c1)OCO2)N1CCN(c2ccccc2)CC1)C(=O)Nc1ccccc1F` (stereo unspecified): “inactive”; `CCOc1ccc(C(=O)Nc2ccc3nc4c(c(Nc5ccccc5OC)c3c2)CCCC4)cc1`: 14.1 µM (active).
Take `CCOc1ccc(-c2n[nH]c3c2C(c2ccccc2OC)N(c2ccc(Br)cc2)C3=O)cc1` (stereo unspecified): the Potency entry was “inactive”.
The value for `COC(=O)[C@@H]1C[C@H](NC(=O)c2ccccc2C(F)(F)F)CN1Cc1cccc(O)c1` was “inactive”; that for `O=C(CSc1ncn[nH]1)Nc1ccc(Br)cc1Br` was “inactive”; that for `CCOC(=O)c1ccn(S(=O)(=O)c2ccc(C)cc2)c1-c1ccccc1` was “inactive”.
Next, `O=C(NCCOc1ccccc1)c1ccccc1F`: “inactive”; `COc1ccc(F)c(CN2CCC3(CCC(CNC(=O)c4ccn(C)n4)O3)CC2)c1` (stereo unspecified): “inactive”.
The value for `Cn1c(=O)c2c(ncn2CCc2ccccc2)n(C)c1=O` was “inactive”.
